# In publication PMC4552634, “A New Set of Chemical Starting Points with Plasmodium falciparum Transmission-Blocking Potential for Antimalarial Drug Discovery” (PLoS ONE, 2015):
# Hit rate of the full screen: of about 13,000 compounds, about 3,200 (25%) showed an effect of 50% or more. Some of the results follow.
# System: P. falciparum stage V gametocytes
# Design: BacTiter-Glo ATP luminescence viability of purified stage V gametocytes in 384-well plates, per cent inhibition versus DMSO
# Conditions: 48 h, 5 µM; inhibitor
row,Compound,% Inhibition [%]
1,COc1ccc(Nc2nccc(NCCNC(=O)c3cc4ccccc4s3)n2)cc1 [TCMDC-133643],10.68
2,O=C(C=Cc1ccc(F)c(Br)c1)N1CCC(CN2CCC(c3c[nH]c4ccccc34)CC2)CC1 [TCMDC-139914],-25.75
3,Cc1ccc2[nH]c(-c3ccc(C(=O)NCc4ccc(Cl)c(Cl)c4)cc3)nc2c1C [TCMDC-140450],11.51
4,COC(=O)c1cccc(CNCc2ccc(-c3ccc(-c4nc5cccc(C)c5[nH]4)cc3)cc2)c1.O=C(O)C(F)(F)F [TCMDC-132957],77.27
5,COc1ccc(Cn2ccc3c4c(N)nc(N)nc4ccc32)cc1 [TCMDC-139862],105.9
6,c1ccc2[nH]c(CN(Cc3nc4ccccc4[nH]3)Cc3nc4ccccc4[nH]3)nc2c1 [TCMDC-124132],-49.22
7,Cc1nc2ccc(Nc3nccc(-c4c(-c5cccc(NC(=O)c6c(F)cccc6F)c5)nn5ccccc45)n3)cc2nc1C [TCMDC-135906],-53.2
8,Cc1ccc(N2C(N)=NC(N)=NC2(C)C)cc1Cl [TCMDC-137708],-11.46
9,COc1ccc(CNCC2CCC(CNCCc3ccccc3)CC2)cc1Cl (stereo not drawn) [TCMDC-140364],-22.08
10,CC(C)(C)OC(=O)N[C@@H](Cc1ccccc1)C(=O)Nc1cccc(-c2cccc(NC(=O)[C@H](Cc3ccccc3)NC(=O)OC(C)(C)C)c2)c1 [TCMDC-131873],-20.04
11,N#CCCN1CCN(Cc2ccc(-c3cccc(-c4nc5ccc(F)cc5[nH]4)c3)cc2)CC1 [TCMDC-133845],7.403
12,C=CC[C@@H](C(=O)OCC)[C@@H]1[C@@H](N(CC=C)C(=O)OC(C)(C)C)CCN1C(=O)OCc1ccccc1 [TCMDC-132035],7.25
13,CN1CCC(NCc2cccc(-c3ccc(S(=O)(=O)NCc4ccccc4)cc3)c2)CC1 [TCMDC-132213],49.72
14,COc1ccc(C(=O)N2CCC(C(=O)NC(C)c3ccc(-n4ccnc4)cc3)CC2)c2ccccc12 (stereo not drawn) [TCMDC-124603],-15.82
15,COc1ccc2nccc([C@@H](O)CN3CCC(NCCOc4c(C)cccc4F)CC3)c2c1 [TCMDC-140657],37.85
16,Cc1cc(N[C@@H](Cc2ccccc2)C(=O)NCCc2ccccc2)nc(NCc2ccccc2C)n1 [TCMDC-134907],-0.7865
17,O=C(Nc1cccc(CN2CCN(Cc3ccc(O)cc3)CC2)c1)c1ccc(-c2ccccc2)cc1 [TCMDC-141886],12.46
18,Cc1cc(-c2ccc(CNC3CCN(C)CC3)cc2)ccc1S(=O)(=O)NCc1ccccc1 [TCMDC-132474],44.56
19,CCCc1cc(C(=O)N[C@@H](Cc2ccccc2)[C@H](O)CNC2CCOCC2)c(F)c(N2CCCCS2(=O)=O)c1 [TCMDC-135445],21.51
20,Nc1c(Cl)cc(C(O)CNCCCCCOCCCc2ccc3ncccc3c2)cc1Cl (stereo not drawn) [TCMDC-132087],57.03
21,CCOC(=O)N1NC(=O)N(c2ccccc2)C1(c1ccccc1)c1ccccc1 [TCMDC-142002],-11.41
22,CCC[C@@H](/C=N/N(C)C(=O)OC(C)(C)C)NC(=O)[C@H](CC(C)C)NC(=O)c1cc2cccc(OC)c2o1 [TCMDC-136059],-6.333
23,O=C(/C=C/c1ccc(Cl)c(Cl)c1)NCC[C@@H]1C[C@H]1CCN1CCC(c2c[nH]c3ccccc23)CC1 [TCMDC-139466],86.41
24,CNc1nc(N/N=C/c2cc3c(cc2[N+](=O)[O-])OCO3)nc(Nc2cccc(C(F)(F)F)c2)n1 [TCMDC-124216],15.24

row,Compound,% Inhibition [%]
1,N#Cc1ccc(-c2ccc(C(=O)NCCCCN3CCC(c4cn(CCO)c5ccccc45)CC3)cc2)cc1 [TCMDC-138836],-28.51
2,CCN1CCC(N(Cc2ccc(-c3ccc(C(F)(F)F)cc3)o2)C(=O)Cn2c(CCc3cccc(F)c3F)nc(=O)c3ccccc32)CC1 [TCMDC-141281],92.96
3,COc1cc(F)c2ncc(Cl)c(CCN3CCC(NCc4ccc5c(n4)NC(=O)CS5)CC3)c2c1 [TCMDC-134318],94.95
4,CCC(C(=O)Nc1ccccc1)n1nc(-c2ccc(C)c(S(=O)(=O)N3CCCCC3)c2)ccc1=O (stereo not drawn) [TCMDC-124712],-71.76
5,O=C(c1ccccc1)N1CCC(CN2CCOC(c3ccccc3)(c3ccccc3)C2)CC1 [TCMDC-136346],86.1
6,COc1ccc2nc(C)cc(N/N=C/C=C/c3ccccc3)c2c1 [TCMDC-142095],88.89
7,CC(C)CN1CCCN(Cc2cccc(NC(=O)c3cc4ccccc4s3)c2)CC1 [TCMDC-141869],-90.88
8,O=C(Nc1ccc(Cl)cc1)Nc1cccc(-c2ccc(-c3nc4ccc(F)cc4[nH]3)cc2)c1 [TCMDC-133183],78.47
9,COc1ccc(Nc2nccc(N3CCC(NC(=O)C(C)c4ccc(Cl)cc4)CC3)n2)cc1 (stereo not drawn) [TCMDC-133633],29.63
10,O=C(Nc1ccc2nc3n(c(=O)c2c1)CCCCC3)C(=O)N1CCC(Cc2ccccc2)CC1 [TCMDC-125294],-23.73
11,CCCCN(Cc1cc(Cl)c(OCC)c(OC)c1)c1ccc(C(O)(C(F)(F)F)C(F)(F)F)cc1 [TCMDC-135622],2.509
12,CCn1c(C2CCN(CCC3CCN(C(=O)/C=C/c4ccc(Cl)c(Cl)c4)CC3)CC2)nc2ccccc21 [TCMDC-140221],-5.757
13,COCCn1c(Sc2ncnc3sccc23)nc2ccccc21 [TCMDC-125258],10.99
14,CC(=O)Nc1cccc(CNCc2ccc(-c3cnc(N4CCCC(c5ccccc5)C4)nc3)cc2)c1 (stereo not drawn) [TCMDC-133723],-4.34
15,CN1CCN(CCCN(Cc2csc(-c3ccc(CNCc4ccccc4)cc3)n2)C(=O)Nc2cccc(Cl)c2)CC1 [TCMDC-141794],15.5
16,CC(C)CCCC(C)NC[C@@H](O)[C@H](Cc1ccccc1)NC(=O)c1cc(N2CCCC2=O)cc(N(c2ccccc2)S(C)(=O)=O)c1 (stereo partly drawn) [TCMDC-138851],82.88
17,Cc1nc2ccc(F)cc2n1C1CCN(C(=O)Cc2ccc(F)c(F)c2)CC1 [TCMDC-124794],73.02
18,COc1ccc(CNCc2cccc(-c3cccc(-c4nc5ccc(F)cc5[nH]4)c3)c2)cc1 [TCMDC-132717],-45.78
19,CC(C)COc1ccc(Cl)cc1Cc1ccc(-c2nc3c(cnc4ccccc43)[nH]2)o1 [TCMDC-136650],61.46
20,Cc1cc(N[C@@H](Cc2ccccc2)C(=O)NCc2cccs2)nc(NCCc2cccnc2)n1 [TCMDC-134819],56.43
21,O=C(/C=C/c1ccc(Cl)c(Cl)c1)NCCCCCN1CCC(CCNC(=O)Cc2ccc(Cl)cc2)CC1 [TCMDC-140001],60.19
22,COc1ccc2[nH]cc(C3CCN(CCC4CCN(C(=O)/C=C/c5ccc(Cl)c(Cl)c5)CC4)CC3)c2c1 [TCMDC-139658],-35.62
23,Cc1cc(N2CCCC2)nc(Nc2ccc(NC(=O)C(C)(C)C)cc2)n1 [TCMDC-124716],77.07
24,Cc1cc(Cl)c(S(=O)(=O)NC(C)(C)C)cc1OCC(=O)NC1CCCCC1 [TCMDC-124352],-13.59
